High-throughput results from PubChem BioAssay.
An excerpt weighted towards active compounds, which were near 3.4% of everything screened.
TEAD-YAP block: TEAD-YAP interaction inhibition; inhibition, % at 9.12 µM; 640,000 tested, 1.4% active; HEK-TIYL cells, TEAD-Gal4/YAP UAS-luciferase luminescence; AID 1259422; in the data active = inhibition above about 32%;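 note: 0% = median of test compound wells and 100% = reference inhibitor wells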
GPR151 ag: activates the human receptor GPR151; Q8TDV0; PathHunter beta-arrestin GPR151 cells, luminescence; activation, % at 11.2 µM; 650,000 tested, 1% active; AID 1508602; in the data active = activation above about 4.9%;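 note: 0% = median of compound wells and 100% = cells with positive control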
FBW7 act: activators of human E3 ligase FBW7 | AlphaScreen FBW7–phospho-cyclin E peptide binding, activator screen | normalized activity (activation), % at 26.1 µM | 650,000 tested, 0.13% active | AID 1259310; in the data active = normalized activity above about 1.9%;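 note: purified mutant Fbw7 with reduced substrate affinity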
Target sequence (Q969H0 whole entry, looked up): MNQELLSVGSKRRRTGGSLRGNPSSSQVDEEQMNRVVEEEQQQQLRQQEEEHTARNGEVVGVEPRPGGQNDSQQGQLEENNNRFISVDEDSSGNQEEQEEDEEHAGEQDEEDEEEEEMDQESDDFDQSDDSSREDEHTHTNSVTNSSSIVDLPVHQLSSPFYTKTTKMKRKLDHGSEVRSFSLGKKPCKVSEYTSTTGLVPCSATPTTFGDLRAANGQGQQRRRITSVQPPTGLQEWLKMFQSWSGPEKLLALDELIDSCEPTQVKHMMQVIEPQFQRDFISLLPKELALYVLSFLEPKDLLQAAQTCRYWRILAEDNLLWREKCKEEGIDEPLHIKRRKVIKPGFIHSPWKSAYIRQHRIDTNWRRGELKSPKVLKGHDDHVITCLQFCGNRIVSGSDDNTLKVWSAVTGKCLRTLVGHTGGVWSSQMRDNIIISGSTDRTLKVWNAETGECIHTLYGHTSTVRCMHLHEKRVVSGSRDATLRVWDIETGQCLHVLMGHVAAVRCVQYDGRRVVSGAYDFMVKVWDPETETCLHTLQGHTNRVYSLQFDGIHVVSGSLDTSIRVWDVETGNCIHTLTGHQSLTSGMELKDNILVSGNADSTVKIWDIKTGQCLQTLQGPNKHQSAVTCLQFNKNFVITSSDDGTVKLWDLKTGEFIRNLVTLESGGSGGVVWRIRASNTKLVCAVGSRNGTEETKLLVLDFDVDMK
MITF primary: inhibitors of human MITF; AlphaScreen MITF homodimerization, bead proximity signal; inhibition, % at 2.6 µM; 650,000 tested, 0.91% active; AID 1259374; in the data active = inhibition above about 50%;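 note: 0% = vehicle wells with protein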
An asterisk follows results filed as active.

SMILES	TEAD-YAP block	GPR151 ag	FBW7 act	MITF primary
Cc1ccsc1/C=C1\S/C(=N/c2nccs2)NC1=O	38*	-5	-1	-10
Oc1ccccc1-c1nnc2n1N=C(c1ccc(F)cc1)CS2	0	-1	1	-11
CC(C)c1cc(C(=O)O)c2ccccc2n1	5	-2	0	16
CSCCOC(=O)c1[nH]c2c(c1C)C(=O)CC(c1ccco1)C2 (configuration not stated)	50*	2	0	13
Oc1ccc2cc(Br)ccc2c1Br	-6	0	2.1*	24
COc1ccc(C2CC(c3c(O)cc(C)oc3=O)=Nc3ccccc3S2)cc1O (configuration not stated)	62*	-2	0	7
CCOC(=O)c1c(Cl)nc(Cl)c(Cl)c1Nc1cccc(F)c1	44*	1	0	-10
CCOC(=O)c1cnc2ccc(C)cc2c1NCCCN1CCOCC1	38*	0	0	-20
CCOc1ccc(C(=O)Nc2ccc(S(=O)(=O)N3CCCCC3c3cccnc3)cc2)cc1 (configuration not stated)	33*	1	0	2
COc1cc(-c2cnc3ccc(N[C@H](CO)C(C)C)nn23)ccc1O	93*	0	0	-12
N/C(=N\OC(=O)c1sc2ccccc2c1Cl)c1ncon1	40*	0	1	17
COc1cccc(-c2cnn3c(N4CCCCC4CCO)ccnc23)c1 (configuration not stated)	14	1	0	-4
COc1ccc(S(=O)(=O)NCc2ccncc2)cc1	43*	1	0	10
O=C(c1ccco1)N1CCC(N2CCN(c3ccccc3)CC2)CC1	-3	-2	0	21
c1cc(CN2CCCC(c3ccn[nH]3)C2)c2nccnc2c1 (configuration not stated)	8	1	0	8
C=CCNC(=O)c1ccc(S(=O)(=O)c2ccc(F)cc2)c([N+](=O)[O-])c1	34*	1	0	13
CC(C)n1cnc2c(NCc3ccccc3)nc(Nc3ccncc3)nc21	-8	-1	0	1
CC1=C(C(=O)Nc2ccc(C)cc2C)C(c2cccc(Cl)c2)NC(=O)N1 (configuration not stated)	9	1	0	5
COC(=O)Cc1c(C)c2ccc(OCC(=O)OC(C)(C)C)c(C)c2oc1=O	10	-1	0	-14
CC(C)c1ccc(C(NC(=O)C2CCCCC2)c2ccc3cccnc3c2O)cc1 (configuration not stated)	19	2	1	5
CCOc1ccc(Nc2nc(N)c(C(=O)c3cccc(OC)c3)s2)cc1	61*	-1	0	3
Cc1cc(=O)[nH]c(N/N=C/c2cc(Br)ccc2O)n1	7	-2	0	65*
Cc1ccc(C(=O)Nc2ccc3oc(-c4cccc(Br)c4)nc3c2)cc1[N+](=O)[O-]	3	0	0	18
Cc1cc(NC(=O)CSc2nc3ccccc3c(=O)[nH]2)no1	55*	1	0	2
O=C1CCCN1CCCNc1nc(NC2CCN(Cc3ccccc3)CC2)nc2c1ncn2-c1ccsc1	36*	0	0	-5
SMILES	TEAD-YAP block	GPR151 ag	FBW7 act	MITF primary
CCOc1ccc(C(=O)n2nc(N)c3cc4cc(OC)ccc4nc32)cc1OCC	52*	2	0	7
CCOc1ccccc1-c1cc(C(=O)N/N=C/c2cccc(OCC)c2O)[nH]n1	69*	-2	0	18
CCN(CC)C(=O)c1ccc(S(=O)(=O)c2ccc(Br)cc2)c([N+](=O)[O-])c1	49*	-1	0	11
COc1ccccc1CNC(=O)c1cc2c(=O)[nH]c3ccccc3c2n1C	-1	2	4.8*	-3
O=C(CCl)NCCSc1ccc(Cl)cc1	57*	1	0	-2
CCCCC1CCC(C(=O)Nc2c3c(nn2-c2ccc(OC)cc2)CS(=O)(=O)C3)CC1 (configuration not stated)	-2	5	0	4
O=C(Nc1ccccc1)c1nc[nH]c1C(=O)Nc1ccccc1	7	0	0	12
COc1ccc(N=C2O/C(=C\c3sc(=S)n(CC4CCCO4)c3O)N=C2C#N)cc1 (configuration not stated)	9	-1	0	52*
CC(=O)O[C@@H]1[C@@H](O)CN[C@@H]1Cc1ccccc1	101*	-3	0	-2
N=C1/C(=C/c2ccc(OCc3ccc4c(c3)OCO4)c(Cl)c2)C(=O)N=C2SC=CN12	39*	-5	0	-5
Cc1ccccc1-c1nc2cc(NC(=O)C(C)C)ccc2o1	66*	1	0	4
Cc1ccc(N2C(=O)NC(=O)/C(=C\c3cc(C)n(C)c3C)C2=O)cc1	5	-1	0	15
Cc1cccc(N(C)c2ccnc3c(-c4cccc(C(N)=O)c4)cnn23)c1	34*	2	0	-10
Oc1ccccc1-c1cc(-c2ccc(F)cc2)no1	-22	-4	0	7
O=C(c1ccccc1)N1CCN(Cc2ccccc2)CC1	4	4	0	13
CCC1=NN(C(=O)c2ccccc2Cl)C(O)(c2ccncc2)C1 (configuration not stated)	5	0	0	11
O=C(NNC1=NCCC1)c1ccc(Br)cc1	-5	0	0	5
COc1ccc(C(=O)N/N=C(\C)CC(=O)Nc2cccnc2)cc1OC	34*	-1	0	8
O=C(Nc1ccc(Br)cc1)c1cnn2ccccc12	32*	-3	0	6
CNCc1ccc(-c2ccc(Br)cc2)o1	-3	0	0	11
CCOC(=O)C(=O)NC(Cc1ccccc1)c1ccccc1 (configuration not stated)	2	1	0	13
CC(C)C(=O)NC(c1ccccc1Cl)c1ccc2cccnc2c1O (configuration not stated)	84*	1	-2	19
CC1CN(C(=O)c2c(NC(=O)c3ccccc3Cl)sc3c2CCC(C(C)(C)C)C3)CC(C)O1 (configuration not stated)	73*	1	0	1
CCOc1cc(/C=N/NC(=O)c2nnn(-c3nonc3N)c2-c2ccccc2)ccc1O	4	0	0	-6
O=C(CCl)N(c1ccccc1)c1ccccc1	66*	-2	0	24
SMILES	TEAD-YAP block	GPR151 ag	FBW7 act	MITF primary
C=CCOc1c(Cl)cc(CNn2nnnc2N)cc1OC	-1	4	0	17
COc1ccccc1NC(=O)Cn1cnc2sc(C(=O)Nc3cccc(C(F)(F)F)c3)c(C)c2c1=O	1	-1	0	-5
Cc1ccc(/C=C/C(=O)C2C(=O)c3ccccc3C2=O)cc1	41*	0	0	-25
CCN(CC)C(=O)c1ccc(Sc2ccc(Br)cc2)c([N+](=O)[O-])c1	5	1	0	3
COc1cc(C(=O)N2CCN(Cc3cccc(Cl)c3)CC2)cc(OC)c1OC	9	-1	0	50
CCOC(=O)N1CCN(C(c2ccccn2)c2ccc3cccnc3c2O)CC1 (configuration not stated)	7	-2	0	91*
Nc1ccc(NC(=S)NC2CCCCC2)cc1[N+](=O)[O-]	-26	1	-1	11
COc1ccc(S(=O)(=O)N(CCc2ccccc2)CC(=O)Nc2ccc3c(c2)OCO3)cc1OC	5	3	0	3
